The target of assay [1] is Cytochrome P450 2C9 (Homo sapiens) (UniProt P11712). Briefly: Cytochrome P450 family 2 subfamily C member 9 (CYP2C9) small molecule antagonists: luciferase biochemical (cell-free) qHTS assay (AID 1645842; active = well fitted curve in the direction sought with a large enough effect in the repeat runs; an effect the other way counts as inactive or inconclusive; also: % is scaled to controls: 0 for no effect and ±100 for the full control effect; nearly all actives have a fitted effect of over 55% in size). In outline:
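Luminescence, after 20 min with luciferin detection reagent, reflected CYP2C9 turnover during a 1 h NADPH-driven reaction at 37C. Enzyme-substrate mix contained 0.4% bovine serum albumin and was preincubated with compound 10 min at room temperature.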
For orientation: qHTS replaces the single test concentration by a dilution series.

Assay [2] can be described thus: Primary qHTS for inhibitors of nuclear receptor binding SET domain protein 2 (NSD2) in an isogenic RCH-ACV NSD2 p.E1099K mutant (9B) (AID 1645876; active = well fitted curve in the direction sought with a large enough effect; an effect the other way counts as inactive or inconclusive; also: % is scaled to controls: 0 for no effect and ±100 for the full control effect; nearly all actives have a fitted effect of over 70% in size).
The nature of assay [3]: Primary qHTS for inhibitors of nuclear receptor binding SET domain protein 2 (NSD2) in an RCH-ACV wild type WT cells (2C) (AID 1645877; active = well fitted curve in the direction sought with a large enough effect; an effect the other way counts as inactive or inconclusive; also: % is scaled to controls: 0 for no effect and ±100 for the full control effect; nearly all actives have a fitted effect of over 70% in size).
Assay [4] can be described thus: Confirmatory qHTS to identify inhibitors of SARS-CoV-2 cell entry (AID 1645844). Also: nearly all actives have a fitted effect of over 45% in size. Also: potency is read from the fitted curve at half-maximal effect. In outline: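 Luminescence from a luciferase reporter, read 48 hr after pseudotyped-particle addition, gives entry signal, normalised to spike-bearing PP wells and bald PP lacking fusion protein wells. Cells are Expi293F stably expressing human ACE2, compound-pretreated 1 hr.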
Assay [5] in a line: Cytotoxicity counterscreen for inhibitors of SARS-CoV-2 cell entry (AID 1645845). Also: nearly all actives have a fitted effect of over 50% in size. Summed up: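 48 h compound treatment (after 1 h preincubation), HEK293-ACE2 cells, 37 C/5% CO2; ATP luminescence endpoint; normalized to cell wells and media blanks.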
For orientation: The purpose of a counterscreen is to sort out artefacts and off-target activity.

A short description of assay [6]: VSVG counterscreen qHTS to identify inhibitors of SARS-CoV-2 cell entry (AID 1645847). Also: nearly all actives have a fitted effect of over 65% in size. Also: potency is read from the fitted curve at half-maximal effect. As to activity change, negative = inhibition: % is scaled to controls: 0 for no effect and ±100 for the full control effect. Summed up:
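Luminescence from a luciferase reporter, normalised to bald particle and VSV-G pseudotyped particle wells, is the read-out. Cells are HEK293 expressing human ACE2, exposed to compound 1 h before a 48 h particle infection at 37 °C.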

A short description of assay [7]: Primary qHTS to identify inhibitors of SARS-CoV-2 cell entry (AID 1645846). Also: nearly all actives have a fitted effect of over 45% in size. Also: potency is read from the fitted curve at half-maximal effect. The settings on record: activity change, negative = inhibition: at 57.1 µM (top of the series) unless noted. Summed up:
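Inhibition of spike-mediated entry was scored in human ACE2-transfected Expi293F cells. Particles were MLV-pseudotyped with Wuhan-Hu-1 S carrying a 19-aa C-terminal deletion; signal was luciferase after two days, scaled between spike PP and fusion-protein-free PP.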

“And” between values parts separate entries of the source, which are not always exact repeats. Equal values may be shown once. Records with an inconclusive call do not appear. A structure can be active in one record and inactive in another. The source made the active and inactive calls. Unless noted, calls follow the shape of the full dose curve.

Chain of Cytochrome P450 2C9 (Homo sapiens) (P11712 whole entry, looked up): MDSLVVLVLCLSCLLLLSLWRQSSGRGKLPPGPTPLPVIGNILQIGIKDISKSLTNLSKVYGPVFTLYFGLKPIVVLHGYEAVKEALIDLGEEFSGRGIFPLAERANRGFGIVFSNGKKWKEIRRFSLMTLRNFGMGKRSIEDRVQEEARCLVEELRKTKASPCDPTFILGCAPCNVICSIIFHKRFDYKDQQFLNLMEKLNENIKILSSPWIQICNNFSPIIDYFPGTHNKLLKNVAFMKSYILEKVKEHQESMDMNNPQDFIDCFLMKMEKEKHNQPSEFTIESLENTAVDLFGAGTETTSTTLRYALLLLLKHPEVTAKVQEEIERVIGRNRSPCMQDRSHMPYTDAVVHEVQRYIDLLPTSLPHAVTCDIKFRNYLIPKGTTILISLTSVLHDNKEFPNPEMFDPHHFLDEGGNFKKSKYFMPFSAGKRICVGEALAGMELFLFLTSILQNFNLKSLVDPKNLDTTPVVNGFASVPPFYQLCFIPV

Take `C[C@]12CC[C@H]3[C@@H](CCC4=CC(=O)CC[C@@]43C)[C@@H]1CC[C@@H]2C(=O)O`: the Potency result in assay [1], in assay [2] and in assay [3] was “inactive” each time.
In the case of `C1CN2CCC1CC2`, the Potency entry in assay [1], in assay [2] and in assay [3] was “inactive” in each case.
Consider `O=C(CCCN1CCN(c2ccc(F)cc2)CC1)NC1c2ccccc2CSc2ccccc21` (stereo not given), for which the values for the Potency in assay [4] and in assay [6] were 1.92 µM (active) and 1.71 µM (active), respectively. Moreover, the Potency entry in assay [5] is “inactive”.
On to `CCCCCCOC(=O)NC(=N)c1ccc(NCc2nc3cc(C(=O)N(CCC(=O)OCC)c4ccccn4)ccc3n2C)cc1`, for which the Potency in assay [4] is 10.8 µM (active); in assay [7], 22.4 µM (active); in assay [6] it was 4.82 µM (active). Also, the Potency entry in assay [5] is “inactive”. Besides, the activity change, negative = inhibition in assay [7] was -62%.
Take `Oc1ccc(Cl)cc1Cc1cc(Cl)ccc1O`: the Potency in assay [4] is 0.0152 µM (active); in assay [6], 3.83 µM (active).
`CN(C(=O)c1c(O)c2ccccc2n(C)c1=O)c1ccccc1`: the Potency entry in assay [4] and in assay [6] was “inactive” throughout.
Turning to `CC(=O)[C@H]1CC[C@H]2[C@@H]3CC=C4C[C@@H](O)CC[C@]4(C)[C@H]3CC[C@]12C`, the Potency result in assay [5] and in assay [7] was “inactive” each time.
With `NCC1CCC(C(=O)Oc2ccc(CCC(=O)O)cc2)CC1` (stereo not given), the Potency entry in assay [5] and in assay [7] was “inactive” in each case.
Turning to `COc1ccc(-c2cc(C(F)F)nn2-c2ccc(S(N)(=O)=O)cc2)cc1F`, the Potency entry in assay [5] is “inactive”. In addition, the activity change, negative = inhibition in assay [7] came to 1.11%.
Consider `CN(C)CC[C@@H](c1ccc(Cl)cc1)c1ccccn1`, for which, in assay [5], the Potency entry is “inactive”. Also, the activity change, negative = inhibition in assay [7] is 0.546%.
For `CNC1CCCN(c2c(F)cc3c(=O)c(C(=O)O)cn(C4CC4)c3c2OC)C1` (stereo not given), in assay [5], the Potency result is “inactive”. The activity change, negative = inhibition in assay [7] was -27.9% and -16.1%.
Regarding `CN1C[C@H](C(=O)N[C@]2(C)O[C@@]3(O)[C@@H]4CCCN4C(=O)[C@H](Cc4ccccc4)N3C2=O)C[C@@H]2c3cccc4[nH]cc(c34)C[C@H]21`, the Potency result in assay [5] was “inactive”.
In the case of `Brc1c(NC2=NCCN2)ccc2nccnc12`, the Potency entry in assay [5] and in assay [7] was “inactive” throughout.
`NC(=O)CCCCC1CCSS1` (stereo not given): the Potency result in assay [5] and in assay [7] was “inactive” throughout.
For `Oc1ccc(C(O)CNCCCCCCNCC(O)c2ccc(O)c(O)c2)cc1O` (stereo not given), the Potency result in assay [5] and in assay [7] was “inactive” each time.
In the case of `CN1CCCC(n2nc(Cc3ccc(Cl)cc3)c3ccccc3c2=O)CC1` (stereo not given), in assay [5], the Potency result was “inactive”.
Turning to `CC(O)Cn1cnc2c1c(=O)n(C)c(=O)n2C` (stereo not given), the Potency entry in assay [5] is “inactive”. The activity change, negative = inhibition in assay [7] was 0.504%.
Consider `C#C[C@]1(OC(C)=O)CC[C@H]2[C@@H]3CCC4=C/C(=N/O)CC[C@@H]4[C@H]3CC[C@@]21CC`, for which the Potency result in assay [5] was “inactive”. Further, the activity change, negative = inhibition in assay [7] was -15.4%.
With `Oc1ccc(O)cc1`, the Potency result in assay [5] was “inactive”.
Consider `CCCCCC1Nc2cc(C(F)(F)F)c(S(N)(=O)=O)cc2S(=O)(=O)N1` (stereo not given), for which the Potency entry in assay [5] and in assay [7] was “inactive” throughout.
Regarding `CN(C)[C@@H]1C(=O)C(C(=O)NCN2CCCC2)=C(O)[C@@]2(O)C(=O)C3=C(O)c4c(O)cccc4[C@@](C)(O)C3C[C@@H]12` (stereo not given in full), the Potency result in assay [5] and in assay [7] was “inactive” in each case.
On to `O=C(CCCN1CC=C(n2c(=O)[nH]c3ccccc32)CC1)c1ccc(F)cc1`, for which the Potency entry in assay [5] and in assay [7] was “inactive” each time.
With `CCN(CC)CCOC(=O)C(Cc1cccc2ccccc12)CC1CCCO1` (stereo not given), the Potency entry in assay [5] is “inactive”.
For the compound `CO[C@]1(NC(=O)CSC(F)F)C(=O)N2C(C(=O)O)=C(CSc3nnnn3CCO)CO[C@H]21`, the Potency result in assay [5] and in assay [7] was “inactive” in each case.
For the compound `CC1CC(=O)NN=C1c1ccc(NCC(C)(C)NCC(O)COc2cc(Cl)ccc2C#N)cc1` (stereo not given), in assay [5], the Potency entry was “inactive”. For the same compound, the activity change, negative = inhibition in assay [7] was -23.2%.
In the case of `Cc1ccc(=O)n(-c2ccccc2)c1`, the Potency result in assay [5] and in assay [7] was “inactive” in each case.
Turning to `CC(=O)O[C@H]1C[C@@H]2CC[C@@H]3[C@H](CC[C@@]4(C)[C@H]3C[C@H]([N+]3(C)CCCCC3)[C@@H]4OC(C)=O)[C@@]2(C)C[C@@H]1N1CCCCC1`, the Potency entry in assay [5] was “inactive”. Also, in assay [7], the activity change, negative = inhibition is -7.24%.
Consider `O=C(O)c1cn(-c2ccc(F)cc2)c2cc(N3CCNCC3)c(F)cc2c1=O`, for which the Potency entry in assay [5] and in assay [7] was “inactive” in each case.
Turning to `COc1nc(C)nc(Cl)c1NC1=NCCN1`, the Potency entry in assay [5] and in assay [7] was “inactive” throughout.
Turning to `CCC1NC(=O)c2cc(S(N)(=O)=O)c(Cl)cc2N1` (stereo not given), the Potency entry in assay [5] is “inactive”. Moreover, the activity change, negative = inhibition in assay [7] is -25.9%.
`CC(=O)OCC(=O)[C@@]1(O)CCC2C3CCC4=CC(=O)CC[C@]4(C)C3[C@@H](O)C[C@@]21C` (stereo not given in full): the Potency result in assay [5] and in assay [7] was “inactive” throughout.
On to `CN(C)CCCOC1(Cc2ccccc2)CCCCCC1`, for which the Potency entry in assay [5] is “inactive”. Besides, the activity change, negative = inhibition in assay [7] is -0.0488%.
As for `C[C@H]1NCc2cc(-c3ccc4c(=O)c(C(=O)O)cn(C5CC5)c4c3OC(F)F)ccc21`, the Potency entry in assay [5] was “inactive”. Besides, the activity change, negative = inhibition in assay [7] is -12.7% [at 27.1 µM].
For the compound `C[C@H](CCC(=O)O)[C@H]1CC[C@H]2[C@@H]3C(=O)C[C@@H]4CC(=O)CC[C@]4(C)[C@H]3CC(=O)[C@]12C`, the Potency entry in assay [5] is “inactive”.
For `CCCCC[C@H](O)C=C[C@H]1[C@H](O)CC(=O)[C@H]1CC=CCCCC(=O)O`, the Potency result in assay [5] and in assay [7] was “inactive” each time.
In the case of `O=C(O)CCC(=O)Nc1ccc(S(=O)(=O)Nc2nccs2)cc1`, the Potency entry in assay [5] and in assay [7] was “inactive” each time.
Take `O=S1(=O)OC(c2ccc(O)cc2)(c2ccc(O)cc2)c2ccccc21`: the Potency entry in assay [5] was “inactive”. In assay [7], the activity change, negative = inhibition worked out at 4.87%.
With `CNC[C@H](O)c1ccc(O)c(O)c1`, in assay [5], the Potency result is “inactive”.
`CC(C)C(=O)Nc1cccc(C2CN3CCSC3=N2)c1` (stereo not given): the Potency result in assay [5] was “inactive”. In assay [7], the activity change, negative = inhibition was -6.4%.
The matching figures for `COC(=O)C1=C(C)NC(COC(N)=O)=C(C(=O)OC(C)C)C1c1cccc(Cl)c1Cl` (stereo not given): “inactive” and -3.4%.
With `CCOC(=O)c1ccc(C#Cc2ccc3c(c2)C(C)(C)CCS3)nc1`, the Potency result in assay [5] and in assay [7] was “inactive” throughout.
`CN(C)CCN(Cc1cccs1)c1ccccn1`: in assay [5], the Potency entry is “inactive”. In addition, in assay [7], the activity change, negative = inhibition was -3.24%.
Turning to `CC(C(=O)O)c1ccc(CC2CCCC2=O)cc1` (stereo not given), the Potency entry in assay [5] and in assay [7] was “inactive” throughout.
On to `C[C@@H]1C[C@H]2[C@@H]3CCC4=CC(=O)C=C[C@]4(C)[C@@]3(Cl)[C@@H](O)C[C@]2(C)[C@@]1(OC(=O)c1ccco1)C(=O)CCl`, for which, in assay [5], the Potency entry was “inactive”. The activity change, negative = inhibition in assay [7] is -22.6%.
For `CCCOc1ccc(C(=O)OCCN(CC)CC)cc1N`, the Potency entry in assay [5] is “inactive”. Moreover, the activity change, negative = inhibition in assay [7] was 2.8% and -24.9%.

The values are drawn from PubChem BioAssay (NCATS).
